The entries come from a sample that favours hits as a whole.
RE007 growth inh = less growth of the S. pombe RE007 Vpr strain; S. pombe RE007 Vpr strain, BacTiter-Glo ATP luminescence, 24 h; Potency, µM (top dose mostly 92.2 µM), without a hit: at the highest dose activity change, negative = less growth, actives largely listed as inhibitors; actives 0.21% (n = 360,000); active = well fitted falling curve with a large enough effect; inconclusive = small, poorly fitted or top-dose-only effect; inactive = no such curve, though single readings can be large or run the other way; also: potency is read from the fitted curve at half-maximal effect; % is scaled to controls: 0 for no effect and ±100 for the full control effect; nearly all actives have a fitted effect of over 50% in size
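Fission yeast strain RE007, carrying one chromosomally integrated HIV-1 vpr copy, was seeded at OD 0.01 in PMG+AL medium with 23 nL pinned compound. After 24 h at 30 °C and 99% humidity, viability was read by BacTiter-Glo luminescence.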
Tb PYK inh = inhibitors of Trypanosoma brucei pyruvate kinase; Q57TT1; TbPYK enzyme, Kinase-Glo Plus ATP luminescence, 45 min; Potency, µM (top dose mostly 76.8 µM), inactives show at the top dose activity, negative = inhibition, most hits filed as inhibitors; actives 0.12% (n = 410,000); AID 624173; also: potency is read from the fitted curve at half-maximal effect; % is scaled to controls: 0 for no effect and ±100 for the full control effect; nearly all actives have a fitted effect of over 50% in size
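Luminescence from Kinase-Glo Plus, added after a 45-minute room-temperature reaction, served as the end-point read-out. The enzyme and substrate were preincubated with compound before ADP (130 uM final) initiated turnover. Concentration-effect curves came from normalized qHTS data.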
Shiga inhibitor = blocks Shiga toxin action in Vero cells; Vero cells, Shiga toxin protein synthesis inhibition reporter; inhibition, % at 38.7 µM; actives 9.2% (n = 290,000); in the data active = inhibition mostly above about 28%, no sharp cut-off; inactive = mostly below about 43%; also: 0% is about no effect
Cycloheximide cs = affects cycloheximide protein synthesis inhibition readout, counter-screen | cell reporter, cycloheximide protein synthesis inhibition counterscreen | actives 12% (n = 300,000) | AID 2314 | max response, %; in the data active = max response mostly above about 13%, no sharp cut-off; inactive = mostly below about 14%; also: read at 38.3 µM for the half of the compounds with a filed dose; 0% is about no effect
LmPK inhibitor = blocks Leishmania mexicana pyruvate kinase activity; Q27686; purified LmPK, Kinase-Glo ATP luminescence, 1 h; Potency, µM (highest dose often 57.5 µM), for the others: at the highest dose activity change, negative = inhibition, actives largely listed as inhibitors; actives 0.37% (n = 290,000); also: potency is read from the fitted curve at half-maximal effect; % is scaled to controls: 0 for no effect and ±100 for the full control effect
Target sequence (Q27686 whole entry, looked up): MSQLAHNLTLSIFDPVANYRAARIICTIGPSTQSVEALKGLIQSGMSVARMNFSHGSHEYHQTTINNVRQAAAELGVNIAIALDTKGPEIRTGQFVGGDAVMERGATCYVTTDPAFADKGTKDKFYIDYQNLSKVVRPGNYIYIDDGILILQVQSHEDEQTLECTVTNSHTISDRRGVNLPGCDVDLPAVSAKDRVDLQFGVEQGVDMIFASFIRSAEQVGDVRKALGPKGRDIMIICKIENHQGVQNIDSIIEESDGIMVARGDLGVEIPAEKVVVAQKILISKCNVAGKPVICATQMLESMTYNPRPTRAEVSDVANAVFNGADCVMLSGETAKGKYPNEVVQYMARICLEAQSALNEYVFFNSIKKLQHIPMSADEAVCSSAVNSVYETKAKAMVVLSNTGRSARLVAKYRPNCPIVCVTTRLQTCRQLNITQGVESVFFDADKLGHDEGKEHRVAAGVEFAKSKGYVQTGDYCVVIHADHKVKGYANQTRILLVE
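In 50 mM imidazole pH 7.2 with 7 mM MgCl2, LmPK (0.1 nM) turned over PEP (0.5 mM) and ADP (0.1 mM) for 1 h at room temperature. Luciferase read-out of ATP.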
FBPA Giardia inh = blocks Giardia fructose-bisphosphate aldolase activity | purified Giardia FBPA | AID 2451 | Potency, µM (titrated, usually from 59.6 µM), without a hit: at the top dose activity, negative = inhibition, most hits filed as inhibitors | A8B2U2 | actives 0.71% (n = 290,000); also: potency is read from the fitted curve at half-maximal effect; % is scaled to controls: 0 for no effect and ±100 for the full control effect; nearly all actives have a fitted effect of over 55% in size
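Giardia FBPA (40 nM reagent) was preincubated 10 min at RT with compound (up to 57.5 uM final), then substrate plus GAPDH/TPI/NAD/arsenate coupling system with diaphorase/resazurin was added; resorufin fluorescence (525/598 nm) was read after 20 min.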
Active calls of the source: *; ? = inconclusive; / = not tested or not shown; + = active, no number; [ ] = dose if it differs, or a comment. Unless noted, calls follow the shape of the dose curve; as a rule, active = well fitted curve in the direction sought with a large enough effect; inconclusive = small, poorly fitted or top-dose-only effect, or another doubt; inactive = no such curve, though single readings can be large; an effect the other way counts as inactive or inconclusive.

SMILES	RE007 growth inh	Tb PYK inh	Shiga inhibitor	Cycloheximide cs	LmPK inhibitor	FBPA Giardia inh
CCOc1ccc(-n2c(SCC(=O)NCC3CCCO3)nc3c([nH]c4ccccc43)c2=O)cc1 (configuration not stated)	/	2%	/	/	/	/
CSCC[C@H](NC(=O)[C@H](CO)NC(=O)[C@H](Cc1ccc(O)cc1)NC(=O)[C@@H](N)CO)C(=O)N[C@@H](CCC(=O)O)C(=O)N[C@@H](Cc1cnc[nH]1)C(=O)N[C@@H](Cc1ccccc1)C(=O)N[C@@H](CCCNC(=N)N)C(=O)N[C@@H](Cc1c[nH]c2ccccc12)C(=O)NCC(=O)N[C@@H](CCCCN)C(=O)N1CCC[C@H]1C(=O)N[C@H](C(=O)NCC(=O)N[C@@H](CCCCN)C(=O)N[C@@H](CCCCN)C(=O)N[C@@H](CCCNC(=N)N)C(=O)N[C@@H](CCCNC(=N)N)C(=O)N1CCC[C@H]1C(=O)N[C@H](C(=O)N[C@@H](CCCCN)C(=O)N[C@H](C(=O)N[C@@H](Cc1ccc(O)cc1)C(=O)N1CCC[C@H]1C(=O)O)C(C)C)C(C)C)C(C)C	/	/	-6	-7	/	7%
CC(C)(C)NC(=O)/C=C/c1cccs1	1%	-2%	22	17*	1%	4%
COc1ccc(NC(=O)Cn2c(=O)n(-c3cccc(C)c3)c(=O)c3c2c2cc(C)ccc2n3C)cc1OC	/	2%	/	/	/	/
Cc1c(N=C2NN=C(c3ccc(Cl)cc3)CS2)c(=O)n(-c2ccccc2)n1C	12%	-18%	26	30	-6%	-15%
Nc1ccc(SCC(=O)Nc2cccc([N+](=O)[O-])c2)cc1	-5%	-6%	51	37*	-3%	0%
Cc1ccc(-n2ccnc(NCCc3ccc(S(N)(=O)=O)cc3)c2=O)c(C)c1	/	-6%	/	/	/	/
COc1cccc(Cn2c(=O)n(-c3ccc(Br)cc3F)c(=O)c3sc4ccccc4c32)c1	/	1%	/	/	/	/
Cc1ccnc(NC(=O)CS(=O)(=O)Cc2ccccc2)c1	-2%	1%	7	7	-1%	-1%
COc1ccc(NC(=O)N2CCCC(c3nc(-c4ccc(OC)cc4)no3)C2)cc1 (configuration not stated)	3%	-3%	55	40*	1%	0%
O=C(N/N=C/c1ccc2cccc(OCc3ccccc3)c2n1)c1ccc(Cl)cc1	-9%	-13%	61*	31*	2%	0%
Cc1cc2nc3c(=O)[nH]c(=O)nc-3n(C[C@H](O)[C@H](O)[C@H](O)COP(=O)(O)OP(=O)(O)OC[C@H]3O[C@@H](n4cnc5c(N)ncnc54)[C@H](O)[C@@H]3O)c2cc1C	/	-11%	/	/	/	/
Cc1cccc(-c2[nH]c(C(C)(C)C)nc2-c2ccc3nccnc3c2)n1	/	0%	/	/	/	/
COc1ccccc1Cn1ccn(CC(=O)Nc2c(C)cc(C)cc2C)c(=O)c1=O	/	4%	/	/	/	/
O=C(c1ccc(Cl)cc1)N1CCCCC1CCN1CCOCC1 (configuration not stated)	/	4%	/	/	/	/
O=[N+]([O-])c1ccc(N/N=C/c2cccc(O)c2)cc1	10%	1%	113*	53*	5%	6%
CCOc1ccc(CCNC(=O)C(CC)n2nc(C)c3c(C)n(-c4ccccc4)nc3c2=O)cc1 (configuration not stated)	/	-8%	/	/	/	/
COc1cc(C2C(=O)N(C3CCCCCC3)CC(=O)N2CCc2ccccc2)ccc1OC(C)C (configuration not stated)	/	4%	/	/	/	/
COc1ccccc1-c1cc(C(=O)Nc2cccnc2Cl)no1	-6%	4%	-10	-7	1%	11%
O=C(NCc1cccs1)c1cnc(Cl)c(Cl)c1	14%	-1%	45*	30*	5%	-1%
CCOC(=O)c1cnc(SCc2cccc(C)c2)nc1N	-11%	-13%	54*	53*	4%	0%
O=C(Nc1ccc(N2CCCC2)c(Cl)c1)c1ccc2c(c1)OCCO2	-8%	-2%	/	/	/	/
c1ccc(C(c2ccccc2)N2CCCC3(CCNCC3)C2)cc1	/	-6%	/	/	/	7%
COc1ccc(/C=C2\CCn3c2nc2ccccc2c3=O)cc1OC	0%	-1%	21	28*	-2%	6%
COc1cc(NC(=O)Nc2cccc(-c3noc(C)n3)c2)cc(OC)c1OC	/	4%	/	/	/	/
SMILES	RE007 growth inh	Tb PYK inh	Shiga inhibitor	Cycloheximide cs	LmPK inhibitor	FBPA Giardia inh
COc1ccc(OCc2cc(C(=O)N3CCN(CC(=O)N(C)C)CC3)no2)c(Cl)c1	7%	-6%	3	23*	-2%	7%
CCOc1ccccc1CNC(=O)c1sc2ncccc2c1-n1cccc1	/	-6%	/	/	/	/
COc1cccc(/C=C/C(=O)Nc2ccc(C(=O)Nc3cccc(S(N)(=O)=O)c3)cc2)c1OC	19%	0%	-3	5	3%	0%
Cc1cc(NC(=S)Nc2ccc(C)c(Cl)c2)n[nH]1	-16%	-11%	133*	68*	-3%	?
Cc1ccccc1-n1c(SCC(=O)Nc2ccccc2Cl)nc2n[nH]c(C)c2c1=N	19%	1%	-3	10	-2%	23%
CN(C)/C=N/c1sc2c(c1C#N)CCC2	1%	-7%	13	43*	1%	-1%
N#Cc1cc2c(nc1SCC(=O)Nc1nccs1)CCCCC2	1%	-10%	94*	49*	-1%	6%
Cn1cnnc1Sc1cc(N2CCN(S(=O)(=O)c3ccc4ccccc4c3)CC2)ccc1[N+](=O)[O-]	-5%	-1%	26	11*	1%	-5%
CC(C)(C)C(=O)CSc1nnc(Nc2ccccc2)s1	-19%	2%	51	34*	-2%	0%
CC1CCCCN1C(=O)CSc1nc2ccsc2c(=O)n1Cc1ccccn1 (configuration not stated)	4%	0%	40*	14	7%	2%
CCOC(=O)C1=C(N)OC2=C(C(=O)CCC2)C1c1cccs1 (configuration not stated)	4%	0%	23	9	0%	13µM*
COc1ccc(CCCc2nnc(SCC(=O)Nc3ccc(C)cc3C)o2)cc1	/	3%	/	/	/	/
Cc1ccc(NC(=O)CCNC(=O)c2ccco2)cc1Cl	2%	-5%	-2	-1	-4%	8%
COC(=O)c1sc(N2C(=O)c3oc4ccccc4c(=O)c3C2c2ccc(O)cc2)nc1C (configuration not stated)	/	2%	/	/	/	/
CC(C)c1ccc(OCc2cccc(C(=O)N/N=C/c3cccnc3)c2)cc1	8%	3%	164*	133*	1%	-4%
O=C(NCc1ccc(F)cc1)c1cc2n(n1)CCCN(Cc1ccc(F)cc1)C2=O	/	-2%	/	/	/	/
COc1ccc(-n2nnnc2SCC(=O)NCCc2ccccc2)cc1	/	0%	/	/	/	/
Cn1c(SCC(=O)c2ccccc2)nnc1-c1cccnc1	27%	0%	67*	54*	-3%	1%
CC(=O)c1ccc(NC(=O)[C@@H]2CCCN2C(=O)OC(C)(C)C)cc1	10%	4%	87*	51*	3%	-3%
O=c1cc(-c2cc3ccccc3oc2=O)c2ccc(O)cc2o1	/	/	/	/	/	11%
Cc1ccc2nc(-c3ccc(N4C(=O)CC(N5CCCC(C)C5)C4=O)cc3)sc2c1 (configuration not stated)	/	/	143*	70*	8%	1%
O=C(CCCOc1ccc(Cl)cc1Cl)NCCc1ccccn1	-10%	-1%	39*	31*	-6%	/
CCOc1ccccc1NC(=O)CN1c2ccccc2S(=O)(=O)c2ccccc21	/	4%	/	/	/	/
COCC#Cc1ccc(C2C(C)CCC3C(=O)N4C(CCC(C)C4c4ccc(C#CCOC)cc4)C(=O)N32)cc1 (configuration not stated)	/	/	/	/	/	-1%[12.9 µM]
O=C(Nc1cccc(Cl)c1)c1cc(-c2ccco2)on1	-12%	-3%	56*	31*	-9%	-6%
CCOc1cccc(/C=C/c2ccc3cccc(O)c3n2)c1OC	-15%	3%	93*	52*	2%	23%
CCCCSc1nnc2n(-c3ccc(OC)cc3)c(=O)c3c4c(sc3n12)COC(C(C)C)C4 (configuration not stated)	/	3%	/	/	/	/
CCCCCCCCCCCCCCCC(=O)OC[C@@H](NC(=O)C(Cl)Cl)[C@H](O)c1ccc([N+](=O)[O-])cc1	/	-2%	/	/	/	/
CC(C)CCC(CC(C)O)c1n[nH]c(=S)n1-c1ccccc1 (configuration not stated)	28%	4.5µM*	-9	9	10µM*	-10%
COc1ccc(C(=O)Nc2nc(-c3cccs3)cs2)cc1	?	0%	84*	45*	0%	3%
